The entries come from a sample that favours hits as a whole.
Pf Dd2 inh – blocks in vitro growth of P. falciparum Dd2. Potency, µM (series often up to 28.9 µM), without a hit: at the top dose activity, negative = inhibition, usual class: inhibitors. P. falciparum Dd2 growth, SYBR Green, 72 h. AID 1347417. 120,000 compounds, 4.3% hits; active = well fitted inhibition curve with a large enough effect;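 also: plate controls were DMSO vehicle for no effect and reference drug for full effect; nearly all actives have a fitted effect of over 65% in size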
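Infected erythrocytes (Dd2, 0.3% parasitemia, 2.5% hematocrit final) are added to compound in RPMI-1640/Albumax II medium, grown 72 h at 37C in low oxygen, then lysed with saponin/Triton-X containing SYBR Green and read by fluorescence.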
* marks the source's active call; other numbers are inactive results; [ ] = remark or other dose. Potency is read from the fitted curve at half-maximal effect.

Results for COc1cccc(C(=O)N[C@@H]2CN(S(C)(=O)=O)C[C@H]2CN(C)C)c1 ?
Pf Dd2 inh: -3%

Results for Cn1cc(-c2cccc(CCOc3cnc4c(ccn4CC(=O)O)c3)c2)cn1 ?
Pf Dd2 inh: inactive

How did O=C1CC(c2ccccc2)N(C(=O)CNS(=O)(=O)c2cccnc2)CCCCCCN1 (stereo not drawn) do in these assays?
Pf Dd2 inh: inactive

How did COCC(=O)Nc1ccc([C@H]2OCC(=O)N(CC(C)C)[C@@H]2CO)cc1 do in these assays?
Pf Dd2 inh: inactive

How did O=C(Nc1ccc(F)cc1)c1ccc(-n2cnnc2)cc1 do in these assays?
Pf Dd2 inh: 26%

How did COc1ccc(C(=O)N2CCC3(CC2)NC(=O)N(c2cccc(F)c2)N3)cc1 do in these assays?
Pf Dd2 inh: 11µM*

What do the screens show for `O=C(COc1ccccc1)N1CCN(c2cc(C(F)(F)F)ncn2)CC1`?
Pf Dd2 inh: -28%

Results for CC(C)(C)c1cc(CC2(NCc3ccccc3O)COC2)no1 ?
Pf Dd2 inh: inactive

Results for CCc1nc(-c2c3n(c(=O)n(Cc4ccc(OC)cc4)c2=O)CCCC3)no1 ?
Pf Dd2 inh: inactive

Results for CNC(=O)Nc1ccc(C2(C(=O)N3CCN(c4cccc(Cl)c4)CC3)CCC2)cc1 ?
Pf Dd2 inh: inactive

How did CCNC(=O)N1CCCN(C(=O)C2CC2)C(c2ccccc2)CC(=O)NCC1 (stereo not drawn) do in these assays?
Pf Dd2 inh: 12%

Results for O=C(c1ccc2cc[nH]c2c1)N1CCc2c(nc3cc(-c4ccccc4)[nH]n3c2=O)C1 ?
Pf Dd2 inh: 0%

Results for COc1ccc(NC(=O)Cn2c(=O)n(Cc3ccc(C(=O)NCc4ccccc4Cl)cc3)c(=O)c3ccccc32)cc1OC ?
Pf Dd2 inh: -7%

Results for CC(C)(C)c1cnc([C@@H]2COCCN2Cc2ccccc2O)[nH]1 ?
Pf Dd2 inh: 2µM*

Results for O=C1NC(=NC2CCCCC2)C2(CCN(Cc3ccsc3)C2)N1c1cc(F)cc(F)c1 (stereo not drawn) ?
Pf Dd2 inh: 6%

Results for CCOc1ccc(NC(=O)Cn2c(=O)n(CC3CCC(C(=O)NCCc4ccccc4)CC3)c(=O)c3ccccc32)cc1 (stereo not drawn) ?
Pf Dd2 inh: -10%

Results for COc1ccc(N(Cc2cccs2)C(=O)c2ccc(OC)c(Cl)c2)cc1 ?
Pf Dd2 inh: 3%

How did CCc1nc(-c2ccc(OC3CCN(Cc4cc(F)ccc4F)C3)cc2)no1 (stereo not drawn) do in these assays?
Pf Dd2 inh: 28%[5.79 µM]

Results for Cc1ccccc1S(=O)(=O)N1CCC(CCC(=O)N2CCc3ccccc3C2)CC1 ?
Pf Dd2 inh: inactive

What do the screens show for `CCc1cccc(NC(=O)CN2C(=O)CN=C(c3ccccc3F)c3cc(Cl)ccc32)c1`?
Pf Dd2 inh: 16%

What do the screens show for `CCC1=C(C(=O)OC)C(c2ccccc2C)N2C(CC(=O)NCC3CC3)=CSC2=N1` (stereo not drawn)?
Pf Dd2 inh: -13%

What do the screens show for `O=C(CCC1CCCN(Cc2cccn2-c2ccccn2)C1)Nc1ccccc1F` (stereo not drawn)?
Pf Dd2 inh: 7.9µM*

What do the screens show for `O=C(Nc1ccc(Br)cc1)c1ccc(F)c(S(=O)(=O)NC2CCCCCC2)c1`?
Pf Dd2 inh: 1.3µM*

Results for Clc1ccc(CCNC(c2nnc(-c3ccccc3)o2)c2ccccc2Cl)cc1 (stereo not drawn) ?
Pf Dd2 inh: 11µM*

How did CC(=O)N[C@@H]1CN(C(=O)CCCS(N)(=O)=O)C[C@H]1c1ccc(C)cc1 do in these assays?
Pf Dd2 inh: -2%

What do the screens show for `COCC(=O)N1CCn2c(nn(-c3ccc(F)cc3)c2=O)C1`?
Pf Dd2 inh: -10%[44.1 µM]

What do the screens show for `CCn1cc(-c2ccc(C)cc2)cc1C(=O)NCCN1CCOCC1`?
Pf Dd2 inh: inactive

Results for CCN1c2cc(C(=O)NCc3ccc(F)cc3)ccc2C(=O)N2CCCCCC21 (stereo not drawn) ?
Pf Dd2 inh: inactive

Results for COc1ccc(CCNC(=O)CCCn2c(=O)c3ccccc3n(CC(=O)Nc3cc(Cl)ccc3C)c2=O)cc1OC ?
Pf Dd2 inh: -4%

Results for CCCCNC(=O)CC(c1cccc(OC)c1)c1c[nH]c2ccccc12 (stereo not drawn) ?
Pf Dd2 inh: inactive

How did Cc1ccc(-c2nn3c(C)nnc3c3ccccc23)cc1S(=O)(=O)NCCO do in these assays?
Pf Dd2 inh: 8%

Results for CC(=O)N1CCC(N2CCOC[C@H]2c2ncc(-c3ccc(S(C)(=O)=O)cc3)[nH]2)CC1 ?
Pf Dd2 inh: 16%[44.1 µM]

What do the screens show for `Cc1ccccc1C(=O)N1C[C@@H](F)C[C@H]1C(=O)N1CCOCC1`?
Pf Dd2 inh: -8%

Results for CC(C)Oc1ccc(C(=O)NCC(c2ccc(N(C)C)cc2)N2CCCC2)cc1 (stereo not drawn) ?
Pf Dd2 inh: 10µM*

Results for COc1ccccc1Nc1nn2c(=O)c3ccc(C(=O)Nc4ccc(F)cc4)cc3nc2s1 ?
Pf Dd2 inh: 31%

Results for O=C(NC1CCCC1)N1CCC(c2noc(C3CC3)n2)C1 (stereo not drawn) ?
Pf Dd2 inh: inactive[5.79 µM]

Screening data (PubChem BioAssay)
